# Laboratory results as given in the supplement of paper PMC10849652.
# Targets with a hit are over-represented here; the source holds about 7,900 in all. About 0.6% of all pairs of compound and target were hits. Unmarked numbers belong to inactive results.
# Compound: c1ccc([C@@H]2C[C@H]2NC2CCNCC2)cc1
# Assay: log2 fold change, soluble protein after heating vs DMSO (PISA); higher = thermal stabilisation; K562 cells, 10 uM, 30 min; active = over 0.2 and 3.5 SD of the protein, either way, in both replicates (recomputed)
# Summary of the method: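 Values are thermal stability changes relative to control samples and are taken from duplicates. They are stated as log2 fold changes. Before quantification by TMTpro 16plex LC-MS/MS with equalised channel sums, K562 cells at 2×10^6 cells/mL were treated with 10 μM compound for 30 min, heated in aliquots for 3 min across 48°C-58°C, pooled, extracted in PBS with 0.5% NP-40 at 4°C, and centrifuged at 21,000xg for 90 min to give the soluble supernatant.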
# UniProt P49189, sequence (P49189 whole entry, looked up): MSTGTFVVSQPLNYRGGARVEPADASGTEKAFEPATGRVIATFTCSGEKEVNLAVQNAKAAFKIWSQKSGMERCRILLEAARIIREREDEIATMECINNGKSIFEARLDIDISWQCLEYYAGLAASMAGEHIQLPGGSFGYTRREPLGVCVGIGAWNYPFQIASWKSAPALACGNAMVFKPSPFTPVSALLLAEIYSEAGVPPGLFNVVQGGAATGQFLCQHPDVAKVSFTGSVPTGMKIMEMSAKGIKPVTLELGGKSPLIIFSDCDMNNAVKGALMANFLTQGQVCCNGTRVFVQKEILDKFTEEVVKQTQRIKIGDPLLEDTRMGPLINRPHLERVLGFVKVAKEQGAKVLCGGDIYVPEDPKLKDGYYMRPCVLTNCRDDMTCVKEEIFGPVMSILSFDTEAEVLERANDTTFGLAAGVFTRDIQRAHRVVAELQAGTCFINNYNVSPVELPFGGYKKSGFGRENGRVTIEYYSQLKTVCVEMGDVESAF
# UniProt Q9Y4P1, sequence (Q9Y4P1 whole entry, looked up): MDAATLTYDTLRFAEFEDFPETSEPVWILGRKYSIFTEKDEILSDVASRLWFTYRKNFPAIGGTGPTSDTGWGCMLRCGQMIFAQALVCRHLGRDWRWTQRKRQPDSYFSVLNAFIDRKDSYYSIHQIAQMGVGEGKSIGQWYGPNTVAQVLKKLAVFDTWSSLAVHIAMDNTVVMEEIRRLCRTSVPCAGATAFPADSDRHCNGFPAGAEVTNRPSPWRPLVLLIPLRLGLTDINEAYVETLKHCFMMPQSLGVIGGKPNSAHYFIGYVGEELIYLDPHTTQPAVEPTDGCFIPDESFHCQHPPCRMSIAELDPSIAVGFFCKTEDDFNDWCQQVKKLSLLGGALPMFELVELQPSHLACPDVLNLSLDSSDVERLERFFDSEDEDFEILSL
# UniProt P33121, sequence (P33121 whole entry, looked up): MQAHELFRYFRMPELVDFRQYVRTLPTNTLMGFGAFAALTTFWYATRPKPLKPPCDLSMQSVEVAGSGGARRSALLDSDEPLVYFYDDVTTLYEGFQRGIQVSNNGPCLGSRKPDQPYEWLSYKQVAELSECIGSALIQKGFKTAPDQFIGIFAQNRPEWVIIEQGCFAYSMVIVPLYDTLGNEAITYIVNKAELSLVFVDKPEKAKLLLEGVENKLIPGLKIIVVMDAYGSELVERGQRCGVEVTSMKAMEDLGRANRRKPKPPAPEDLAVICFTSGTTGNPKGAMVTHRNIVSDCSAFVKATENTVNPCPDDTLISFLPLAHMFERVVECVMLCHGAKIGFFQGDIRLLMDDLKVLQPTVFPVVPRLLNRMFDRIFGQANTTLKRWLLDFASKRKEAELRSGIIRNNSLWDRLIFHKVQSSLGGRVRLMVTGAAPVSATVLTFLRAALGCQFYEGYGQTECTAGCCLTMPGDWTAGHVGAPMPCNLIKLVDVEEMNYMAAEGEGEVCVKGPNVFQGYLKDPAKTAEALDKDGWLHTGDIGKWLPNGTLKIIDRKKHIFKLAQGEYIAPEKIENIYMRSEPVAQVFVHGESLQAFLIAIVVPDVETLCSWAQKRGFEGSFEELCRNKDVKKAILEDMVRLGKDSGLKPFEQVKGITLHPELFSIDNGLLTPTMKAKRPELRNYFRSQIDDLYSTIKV
# UniProt Q96G97, sequence (Q96G97 whole entry, looked up): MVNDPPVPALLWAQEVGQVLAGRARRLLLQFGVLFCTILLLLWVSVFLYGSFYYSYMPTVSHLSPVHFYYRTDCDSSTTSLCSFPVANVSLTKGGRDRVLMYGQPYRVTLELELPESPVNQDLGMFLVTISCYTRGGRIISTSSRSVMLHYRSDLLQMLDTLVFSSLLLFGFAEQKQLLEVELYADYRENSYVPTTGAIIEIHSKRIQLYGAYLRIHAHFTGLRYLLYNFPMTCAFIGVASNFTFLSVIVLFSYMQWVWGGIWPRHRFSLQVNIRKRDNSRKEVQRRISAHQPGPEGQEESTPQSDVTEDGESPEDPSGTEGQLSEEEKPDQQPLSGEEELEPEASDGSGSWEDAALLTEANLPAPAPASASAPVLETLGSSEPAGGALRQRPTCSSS
# UniProt P52895, sequence (P52895 whole entry, looked up): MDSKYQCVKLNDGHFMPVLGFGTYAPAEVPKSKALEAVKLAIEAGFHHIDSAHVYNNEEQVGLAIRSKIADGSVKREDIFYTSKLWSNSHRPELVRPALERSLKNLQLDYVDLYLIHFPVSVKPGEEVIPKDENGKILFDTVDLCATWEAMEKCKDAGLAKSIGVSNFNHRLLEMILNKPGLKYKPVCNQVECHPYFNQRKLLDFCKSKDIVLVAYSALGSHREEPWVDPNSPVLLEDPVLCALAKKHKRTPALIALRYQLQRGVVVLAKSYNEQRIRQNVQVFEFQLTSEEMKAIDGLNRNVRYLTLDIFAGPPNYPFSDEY
# UniProt Q9BR61, sequence (Q9BR61 whole entry, looked up): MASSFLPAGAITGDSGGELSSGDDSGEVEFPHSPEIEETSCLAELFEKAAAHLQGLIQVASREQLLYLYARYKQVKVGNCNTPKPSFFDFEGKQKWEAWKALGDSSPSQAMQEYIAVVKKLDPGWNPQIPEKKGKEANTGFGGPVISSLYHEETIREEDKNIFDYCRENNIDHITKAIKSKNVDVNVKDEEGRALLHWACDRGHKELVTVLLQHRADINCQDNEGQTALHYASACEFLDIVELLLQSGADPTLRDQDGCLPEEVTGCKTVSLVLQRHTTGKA
# UniProt O00170, sequence (O00170 whole entry, looked up): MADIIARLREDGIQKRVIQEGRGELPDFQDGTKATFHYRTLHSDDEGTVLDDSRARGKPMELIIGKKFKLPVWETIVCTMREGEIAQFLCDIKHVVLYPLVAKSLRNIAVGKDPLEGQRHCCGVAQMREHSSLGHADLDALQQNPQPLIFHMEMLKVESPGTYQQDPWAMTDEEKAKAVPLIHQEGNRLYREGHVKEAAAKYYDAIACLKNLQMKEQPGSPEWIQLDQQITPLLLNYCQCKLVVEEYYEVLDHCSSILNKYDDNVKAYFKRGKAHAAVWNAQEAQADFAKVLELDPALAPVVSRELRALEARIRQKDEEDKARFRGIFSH
# UniProt O95433, sequence (O95433 whole entry, looked up): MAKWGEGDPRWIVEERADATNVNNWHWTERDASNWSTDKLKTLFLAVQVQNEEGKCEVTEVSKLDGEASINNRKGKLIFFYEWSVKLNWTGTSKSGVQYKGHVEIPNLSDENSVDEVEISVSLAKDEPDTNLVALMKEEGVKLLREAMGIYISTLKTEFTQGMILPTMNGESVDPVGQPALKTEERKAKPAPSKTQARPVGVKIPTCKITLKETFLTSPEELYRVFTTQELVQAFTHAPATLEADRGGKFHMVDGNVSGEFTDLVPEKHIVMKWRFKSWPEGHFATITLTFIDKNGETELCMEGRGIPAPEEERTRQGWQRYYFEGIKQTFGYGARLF
# UniProt Q9UI12, sequence (Q9UI12 whole entry, looked up): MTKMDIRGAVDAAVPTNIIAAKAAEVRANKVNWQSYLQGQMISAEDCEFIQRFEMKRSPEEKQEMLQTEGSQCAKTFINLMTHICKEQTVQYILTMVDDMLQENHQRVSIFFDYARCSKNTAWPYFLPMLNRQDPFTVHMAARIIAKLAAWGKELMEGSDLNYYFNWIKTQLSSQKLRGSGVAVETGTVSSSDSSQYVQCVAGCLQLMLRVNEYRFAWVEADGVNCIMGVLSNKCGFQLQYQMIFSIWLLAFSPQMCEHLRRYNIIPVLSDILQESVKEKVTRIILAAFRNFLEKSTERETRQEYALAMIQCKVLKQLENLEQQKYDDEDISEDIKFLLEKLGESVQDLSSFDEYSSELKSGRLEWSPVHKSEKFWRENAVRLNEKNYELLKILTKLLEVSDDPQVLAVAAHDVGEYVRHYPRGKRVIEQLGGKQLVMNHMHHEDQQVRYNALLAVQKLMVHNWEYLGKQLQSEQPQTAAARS
# UniProt Q13685, sequence (Q13685 whole entry, looked up): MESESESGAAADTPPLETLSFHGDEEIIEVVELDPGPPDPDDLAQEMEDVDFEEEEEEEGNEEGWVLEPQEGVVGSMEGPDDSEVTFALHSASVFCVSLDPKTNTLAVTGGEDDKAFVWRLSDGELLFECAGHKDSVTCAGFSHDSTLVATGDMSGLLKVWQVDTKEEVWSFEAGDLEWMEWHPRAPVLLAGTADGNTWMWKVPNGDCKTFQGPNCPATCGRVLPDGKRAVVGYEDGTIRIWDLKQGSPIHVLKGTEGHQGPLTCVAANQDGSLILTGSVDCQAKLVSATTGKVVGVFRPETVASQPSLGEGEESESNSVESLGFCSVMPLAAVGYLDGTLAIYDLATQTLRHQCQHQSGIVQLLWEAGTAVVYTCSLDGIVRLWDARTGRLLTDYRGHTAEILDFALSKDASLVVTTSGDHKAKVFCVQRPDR
# UniProt Q13825, sequence (Q13825 whole entry, looked up): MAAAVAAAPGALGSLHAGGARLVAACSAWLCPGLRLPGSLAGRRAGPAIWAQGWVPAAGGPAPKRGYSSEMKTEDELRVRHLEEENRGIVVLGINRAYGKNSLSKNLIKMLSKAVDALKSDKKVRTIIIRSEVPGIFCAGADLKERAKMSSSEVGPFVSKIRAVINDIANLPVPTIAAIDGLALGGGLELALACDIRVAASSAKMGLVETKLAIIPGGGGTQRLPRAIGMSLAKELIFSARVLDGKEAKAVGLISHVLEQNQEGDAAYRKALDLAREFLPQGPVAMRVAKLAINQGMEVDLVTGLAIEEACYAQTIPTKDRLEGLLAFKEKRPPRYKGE
# UniProt P18846, sequence (P18846 whole entry, looked up): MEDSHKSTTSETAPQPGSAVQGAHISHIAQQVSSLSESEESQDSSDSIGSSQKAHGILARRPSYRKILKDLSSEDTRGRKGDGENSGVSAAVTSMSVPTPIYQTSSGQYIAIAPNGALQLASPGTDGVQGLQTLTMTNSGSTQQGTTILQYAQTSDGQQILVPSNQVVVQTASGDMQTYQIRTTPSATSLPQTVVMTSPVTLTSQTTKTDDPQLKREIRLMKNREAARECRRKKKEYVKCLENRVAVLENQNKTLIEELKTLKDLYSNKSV
# UniProt Q8WUW1, sequence (Q8WUW1 whole entry, looked up): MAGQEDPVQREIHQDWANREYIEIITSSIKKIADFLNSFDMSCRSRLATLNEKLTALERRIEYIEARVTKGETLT
row,Target,log2 fold change
1,ARL2BP (UniProt Q9Y2Y0),0.017
2,BRD2 isoform 2 (UniProt P25440),0.029
3,ATIC (UniProt P31939),-0.012
4,AIP (UniProt O00170),-0.018
5,ATP6V1H (UniProt Q9UI12),-0.116
6,ATG4B isoform 2 (UniProt Q9Y4P1),0.07
7,ACP2 (UniProt P11117),0.024
8,BRIP1 (UniProt Q9BX63),0.122
9,ARF4 (UniProt P18085),-0.015
10,AGO1 (UniProt Q9UL18),0.05
11,AGRN (UniProt O00468),0.028
12,APOH (UniProt P02749),0.199
13,ATF1 (UniProt P18846),-0.391 (active)
14,ADH5 (UniProt P11766),0.017
15,BRK1 isoform 2 (UniProt Q8WUW1),-0.013
16,AP2B1 isoform 2 (UniProt P63010),-0.002
17,BSCL2 isoform 4 (UniProt Q96G97),-0.127
18,AKR1C2 (UniProt P52895),-0.011

row,Target,log2 fold change
1,AP2A2 isoform 2 (UniProt O94973),0.028
2,ACBD6 (UniProt Q9BR61),0.073
3,ANXA5 (UniProt P08758),-0.022
4,ALDH9A1 isoform 3 (UniProt P49189),0.028
5,ATP1A4 (UniProt Q13733),0.056
6,ACP1 isoform 2 (UniProt P24666),0.022
7,APPL1 (UniProt Q9UKG1),-0.049
8,ACSL1 (UniProt P33121),-0.03
9,AKT2 (UniProt P31751),-0.028
10,AHSA1 (UniProt O95433),-0.003
11,APOB (UniProt P04114),-0.013
12,AUH (UniProt Q13825),-0.001
13,BST2 (UniProt Q10589),0.055
14,ATP6V1C1 (UniProt P21283),-0.039
15,ALDH9A1 (UniProt P49189),0.156
16,AAMP (UniProt Q13685),0.021
17,ADD1 isoform 3 (UniProt P35611),0.024
18,AKT1 (UniProt P31749),-0.072
